Assay results as given in PubChem BioAssay (EPA / NIEHS).
Active and inactive are the calls of the source. How the source made its calls: active means hit-call score of the fitted dose curve at least 0.9, where 1 is the maximum; inactive means score below 0.9.

What was measured:
[1] = read-out: Thrombomodulin, THBD (gene 7056); assay: BSK_CASM3C_Thrombomodulin: BioMAP Diversity Plus: CASM3C Assay for Thrombomodulin Biomarker Activity (AID 2283051); conditions: primary human coronary artery smooth muscle cells; actives raise or lower the signal;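 further: thrombomodulin protein level measured by ELISA 24 h after dosing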
[2] = read-out: Tissue Factor, F3 (gene 2152); assay: BSK_CASM3C_TissueFactor: BioMAP Diversity Plus: CASM3C Assay for Tissue Factor Biomarker Activity (AID 2283052); conditions: primary human coronary artery smooth muscle cells; actives raise or lower the signal;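 further: cell surface tissue factor protein level read by ELISA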
[3] = read-out: Urokinase-type plasminogen activator receptor (uPAR), PLAUR (gene 5329); assay: BSK_CASM3C_uPAR: BioMAP Diversity Plus: CASM3C Assay for Urokinase-type plasminogen activator receptor (uPAR) Biomarker Activity (AID 2283054); conditions: primary human coronary artery smooth muscle cells; actives raise or lower the signal;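 further: cell-surface uPAR protein level quantified by ELISA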
[4] = read-out: Vascular cell adhesion molecule 1 (VCAM1), VCAM1 (gene 7412); assay: BSK_CASM3C_VCAM1: BioMAP Diversity Plus: CASM3C Assay for Vascular cell adhesion molecule 1 (VCAM1) Biomarker Activity (AID 2283055); conditions: primary human coronary artery smooth muscle cells; actives raise or lower the signal;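 further: VCAM-1 protein level quantified by ELISA on the cells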
[5] = read-out: Collagen III, COL3A1 (gene 1281); assay: BSK_hDFCGF_CollagenIII: BioMAP Diversity Plus: hDFCGF Assay for Collagen III Biomarker Activity (AID 2283056); conditions: primary human foreskin fibroblasts; actives raise or lower the signal
Procedure, shortened: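 Human foreskin primary fibroblasts were exposed to test chemicals for 24 h, after which collagen III was quantified by ELISA. Activity was fitted bidirectionally against DMSO as negative control and baseline.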

[6] = read-out: Epidermal growth factor receptor (EGFR), EGFR (gene 1956); assay: BSK_hDFCGF_EGFR: BioMAP Diversity Plus: hDFCGF Assay for Epidermal growth factor receptor (EGFR) Biomarker Activity (AID 2283057); conditions: primary human foreskin fibroblasts; actives raise or lower the signal
Procedure, shortened: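 hDFCGF system, primary human foreskin fibroblasts; compound 24 h; EGFR measured by ELISA; DMSO = negative control/baseline; bidirectional fitting.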

[7] = read-out: Interleukin-8 (IL8), CXCL8 (gene 3576); assay: BSK_hDFCGF_IL8: BioMAP Diversity Plus: hDFCGF Assay for Interleukin-8 (IL8) Biomarker Activity (AID 2283058); conditions: primary human foreskin fibroblasts; actives raise or lower the signal
Procedure, shortened: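 hDFCGF human dermal fibroblasts; 24 h chemical exposure; IL-8 by ELISA; bidirectional curve fit vs DMSO baseline; gain or loss of signal scored.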

[8] = BSK_hDFCGF_Proliferation: Cell Proliferation Assessment in the BioMAP Diversity Plus: hDFCGF Assay (AID 2283059); conditions: primary human foreskin fibroblasts;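 further: curves fitted for both rise and fall of signal versus DMSO baseline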
Procedure, shortened: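 This proliferation readout used SRB total-protein staining of human foreskin fibroblasts […], normalized to DMSO with bidirectional curve fitting.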

[9] = read-out: Macrophage colony-stimulating factor (MCSF), CSF1 (gene 1435); assay: BSK_hDFCGF_MCSF: BioMAP Diversity Plus: hDFCGF Assay for Macrophage colony-stimulating factor (MCSF) Biomarker Activity (AID 2283060); conditions: primary human foreskin fibroblasts; actives raise or lower the signal
Procedure, shortened: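 Human foreskin primary fibroblasts were treated with test chemical for 24 h, and M-CSF was then measured by ELISA. Data were fitted bidirectionally against DMSO as the negative control and activity baseline.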

[10] = BSK_hDFCGF_SRB: Viability Assessment in the BioMAP Diversity Plus: hDFCGF Assay (AID 2283061); conditions: primary human foreskin fibroblasts;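 further: cells exposed to compound for 24 h before the read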
Procedure, shortened: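 Human foreskin primary fibroblasts were treated with compound and assessed 24 h after dosing. Total protein was measured by sulforhodamine B staining (0.1% SRB after 10% TCA fixation, 560 nm read) as a cytotoxicity marker, with bidirectional fitting against DMSO baseline.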

[11] = read-out: TIMP metallopeptidase inhibitor 1 (TIMP1), TIMP1 (gene 7076); assay: BSK_hDFCGF_TIMP1: BioMAP Diversity Plus: hDFCGF Assay for TIMP metallopeptidase inhibitor 1 (TIMP1) Biomarker Activity (AID 2283062); conditions: primary human foreskin fibroblasts; actives raise or lower the signal
Procedure, shortened: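 Primary human foreskin fibroblasts in the hDFCGF system were dosed with compound for 24 h, then TIMP-1 was measured by ELISA. Activity was fitted bidirectionally relative to DMSO control; parallel SRB staining assessed cytotoxicity.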

[12] = read-out: Monokine induced gamma interferon (MIG), CXCL9 (gene 4283); assay: BSK_hDFCGF_MIG: BioMAP Diversity Plus: hDFCGF Assay for Monokine induced gamma interferon (MIG) Biomarker Activity (AID 2283063); conditions: primary human foreskin fibroblasts; actives raise or lower the signal
Procedure, shortened: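 ELISA read-out of MIG from primary human dermal fibroblasts 24 h post-dosing. Gain or loss of signal fitted bidirectionally, DMSO as baseline.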

[13] = read-out: Matrix Metallopeptidase 1 (MMP1), MMP1 (gene 4312); assay: BSK_hDFCGF_MMP1: BioMAP Diversity Plus: hDFCGF Assay for Matrix Metallopeptidase 1 (MMP1) Biomarker Activity (AID 2283064); conditions: primary human foreskin fibroblasts; actives raise or lower the signal
Procedure, shortened: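 hDFCGF primary fibroblasts (human foreskin); chemical added; 24 h; MMP1 by ELISA; bidirectional fit vs DMSO.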

[14] = read-out: Plasminogen activator inhibitor-1 (PAI1), SERPINE1 (gene 5054); assay: BSK_hDFCGF_PAI1: BioMAP Diversity Plus: hDFCGF Assay for Plasminogen activator inhibitor-1 (PAI1) Biomarker Activity (AID 2283066); conditions: primary human foreskin fibroblasts; actives raise or lower the signal
Procedure, shortened: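 Primary dermal fibroblasts (human foreskin), hDFCGF system; compound 24 h; PAI-1 by ELISA; bidirectional fit vs DMSO control.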

[15] = read-out: Intercellular Adhesion Molecule 1 (ICAM1), ICAM1 (gene 3383); assay: BSK_KF3CT_ICAM1: BioMAP Diversity Plus: KF3CT Assay for Intercellular Adhesion Molecule 1 (ICAM1) Biomarker Activity (AID 2283067); conditions: primary human keratinocytes with fibroblasts; actives raise or lower the signal
Procedure, shortened: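 Human keratinocyte plus foreskin fibroblast primary co-culture was exposed to chemical for 24 h. ICAM-1 was then quantified by ELISA, and the data were fit bidirectionally against DMSO as the negative control and baseline.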

[16] = BSK_KF3CT_SRB: Viability Assessment in the BioMAP Diversity Plus: KF3CT Assay (AID 2283069); conditions: primary human keratinocytes with fibroblasts;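 further: fitted for both signal gain and loss against DMSO baseline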
Procedure, shortened: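 Keratinocytes co-cultured with foreskin fibroblasts (human primary); chemical added, 24 h; fix 10% TCA, stain 0.1% SRB, A560. Bidirectional fit vs DMSO.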

[17] = read-out: Interleukin-1 alpha (IL1a), IL1A (gene 3552); assay: BSK_KF3CT_IL1a: BioMAP Diversity Plus: KF3CT Assay for Interleukin-1 alpha (IL1a) Biomarker Activity (AID 2283070); conditions: primary human keratinocytes with fibroblasts; actives raise or lower the signal
Procedure, shortened: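 Chemicals were dosed onto co-cultured human keratinocytes and foreskin fibroblasts, IL-1a was quantified by ELISA at 24 h, and activity was fitted in both directions relative to DMSO controls.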

[18] = read-out: Interferon-gamma inducible Protein 10 (IP10), CXCL10 (gene 3627); assay: BSK_KF3CT_IP10: BioMAP Diversity Plus: KF3CT Assay for Interferon-gamma inducible Protein 10 (IP10) Biomarker Activity (AID 2283068); conditions: primary human keratinocytes with fibroblasts; actives raise or lower the signal
Procedure, shortened: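 Signal is secreted/surface IP-10 by ELISA in a human primary skin co-culture of keratinocytes and foreskin fibroblasts, taken 24 h post-dosing; DMSO served as negative control.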

[19] = read-out: Vascular cell adhesion molecule 1 (VCAM1), VCAM1 (gene 7412); assay: BSK_hDFCGF_VCAM1: BioMAP Diversity Plus: hDFCGF Assay for Vascular cell adhesion molecule 1 (VCAM1) Biomarker Activity (AID 2283065); conditions: primary human foreskin fibroblasts; actives raise or lower the signal;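 on AC50: VCAM-1 protein level quantified by ELISA after 24 h chemical exposure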
Procedure, shortened: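 Primary human foreskin fibroblasts (hDFCGF system) were dosed with chemical and VCAM-1 was measured by ELISA 24 h later. Bidirectional curve fitting used DMSO as negative control and activity baseline.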

Measured: AC50

Fc1ccc(Oc2ccnc3cc(Cl)cc(Cl)c23)cc1
active: [1] 18.6 µM | [5] 12.1 µM | [8] 11.7 µM | [9] 16.4 µM | [10] 15.3 µM | [12] 26.6 µM | [13] 35.3 µM | [14] 18 µM
not listed: [18] | [19]
inactive: all other assays above

C#CCOS(=O)OC1CCCCC1Oc1ccc(C(C)(C)C)cc1 (stereo unspecified)
inactive: [2] | [4] | [6] | [15]
active: [1] 5.22 µM | [3] 11.2 µM | [5] 1.27 µM | [7] 15.3 µM | [8] 2.73 µM | [9] 4.84 µM | [10] 3.73 µM | [11] 5.66 µM | [12] 13 µM | [13] 10 µM | [14] 5.14 µM | [18] 12.8 µM | [16] 9.7 µM | [17] 14.8 µM

Cc1cc(Cl)ccc1OCC(=O)O
not listed: [18] | [19]
inactive: all other assays above

N#Cc1nn(-c2c(Cl)cc(C(F)(F)F)cc2Cl)c(N)c1S(=O)C(F)(F)F (stereo unspecified)
active: [1] 21.9 µM | [4] 23.6 µM | [6] 1.71 µM
not listed: [18]
inactive: all other assays above

COc1nc(NC(C)C)nc(NC(C)C)n1
not listed: [19]
inactive: all other assays above

COP(=S)(OC)Oc1nc(Cl)c(Cl)cc1Cl
active: [1] 16.1 µM | [5] 20 µM | [8] 28.2 µM | [9] 30 µM | [12] 14.9 µM | [19] 5.76 µM
not listed: [18]
inactive: all other assays above
